Measured values as given in the supplement of paper PMC10849652.
The full data set covers some 8,800 targets. This sample favours those with a hit. About 0.5% of all pairs of compound and target were hits.

Assays:
Test in all cases: log2 fold change, soluble protein after heating vs DMSO (PISA); higher = thermal stabilisation; K562 lysate, 10 uM; active = over 0.2 and 3.5 SD of the protein, either way, in both replicates (recomputed)
erlotinib = compound: C#Cc1cccc(Nc2ncnc3cc(OCCOC)c(OCCOC)cc23)c1 [erlotinib]
How it was run: (§1)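 K562 pellets were dounce-homogenised in PBS pH 7.4 with 1 mM MgCl2, and the crude extract at 1 mg/mL protein was treated with 10 μM compound for 30 min. Aliquots were heated for 3 min across 48°C-58°C, pooled, and brought to 0.5% NP-40 at 4°C; soluble protein was the supernatant after 21,000xg for 90 min. Soluble protein was quantified by TMTpro 16plex LC-MS/MS with channel sums equalised, and reported as log2 fold change in thermal stability against DMSO controls, with values from duplicates.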

[1] = compound: C/C(=N\NC(=O)C1=CC(=CC=C1)S(=O)(=O)N2CCOCC2)/C3=C(C=CC(=C3)Cl)O
How it was run: as §1

[2] = compound: C1=CC(=CC=C1C2=NC3=C(N2)C=C(C=C3)C(=O)N)OC4=CC=C(C=C4)Cl
How it was run: as §1

[3] = compound: C1=CC2=C(C=CC(=C2)/C=C\3/C(=O)NC(=NCC4=CC=CS4)S3)N=C1
How it was run: as §1

[4] = compound: C1=CC2=NC=CN=C2C=C1/C=C/3\C(=O)NC(=O)S3
How it was run: as §1

[5] = compound: C1=CC=C(C=C1)C2=NC(=C(N2)C3=CC=NC=C3)C4=CC(=C(C=C4)Cl)O
How it was run: as §1

[6] = compound: C1=CC=C2C(=C1)C3=NNC4=CC=CC(=C43)C2=O
How it was run: as §1

[7] = compound: C1CCN(C1)C(=O)NC2=CC=CC(=C2)NC3=NC=C(C(=N3)NCCC4=CN=CN4)Br
How it was run: as §1

[8] = compound: C1CN(CCC1(CC2=CC=C(C=C2)Cl)N)C3=NC=NC4=C3C=CN4
How it was run: as §1

IRAK-1-4 Inhibitor I = compound: C1COCCN1CCN2C3=CC=CC=C3N=C2NC(=O)C4=CC(=CC=C4)[N+](=O)[O-] [IRAK-1-4 Inhibitor I]
How it was run: as §1

Measured: log2 fold change

TFCP2 (UniProt Q12800)
inactive: erlotinib -0.035 | [1] 0.08 | [2] -0.115 | [3] 0.01 | [4] -0.042 | [5] -0.007 | [6] -0.02 | [7] -0.038 | [8] -0.044 | IRAK-1-4 Inhibitor I 0.035

TPM1 (UniProt H7BYY1)
inactive: erlotinib -0.034 | [1] -0.004 | [2] -0.057 | [3] 0.026 | [4] -0.008 | [5] 0.091 | [6] -0.041 | [7] 0.012 | [8] -0.02 | IRAK-1-4 Inhibitor I -0.071

UFSP2 (UniProt Q9NUQ7)
inactive: erlotinib -0.04 | [1] -0.034 | [2] 0.028 | [3] 0.098 | [4] -0.015 | [5] -0.042 | [6] -0.055 | [7] -0.026 | [8] -0.037 | IRAK-1-4 Inhibitor I 0.023

TUBAL3 (UniProt A6NHL2)
inactive: erlotinib -0.018 | [1] -0.01 | [2] -0.076 | [3] -0.114 | [4] -0.004 | [5] -0.011 | [6] -0.134 | [7] -0.025 | [8] 0.037 | IRAK-1-4 Inhibitor I 0.078

TFIP11 (UniProt Q9UBB9)
Sequence of UniProt Q9UBB9 (Q9UBB9 whole entry, looked up): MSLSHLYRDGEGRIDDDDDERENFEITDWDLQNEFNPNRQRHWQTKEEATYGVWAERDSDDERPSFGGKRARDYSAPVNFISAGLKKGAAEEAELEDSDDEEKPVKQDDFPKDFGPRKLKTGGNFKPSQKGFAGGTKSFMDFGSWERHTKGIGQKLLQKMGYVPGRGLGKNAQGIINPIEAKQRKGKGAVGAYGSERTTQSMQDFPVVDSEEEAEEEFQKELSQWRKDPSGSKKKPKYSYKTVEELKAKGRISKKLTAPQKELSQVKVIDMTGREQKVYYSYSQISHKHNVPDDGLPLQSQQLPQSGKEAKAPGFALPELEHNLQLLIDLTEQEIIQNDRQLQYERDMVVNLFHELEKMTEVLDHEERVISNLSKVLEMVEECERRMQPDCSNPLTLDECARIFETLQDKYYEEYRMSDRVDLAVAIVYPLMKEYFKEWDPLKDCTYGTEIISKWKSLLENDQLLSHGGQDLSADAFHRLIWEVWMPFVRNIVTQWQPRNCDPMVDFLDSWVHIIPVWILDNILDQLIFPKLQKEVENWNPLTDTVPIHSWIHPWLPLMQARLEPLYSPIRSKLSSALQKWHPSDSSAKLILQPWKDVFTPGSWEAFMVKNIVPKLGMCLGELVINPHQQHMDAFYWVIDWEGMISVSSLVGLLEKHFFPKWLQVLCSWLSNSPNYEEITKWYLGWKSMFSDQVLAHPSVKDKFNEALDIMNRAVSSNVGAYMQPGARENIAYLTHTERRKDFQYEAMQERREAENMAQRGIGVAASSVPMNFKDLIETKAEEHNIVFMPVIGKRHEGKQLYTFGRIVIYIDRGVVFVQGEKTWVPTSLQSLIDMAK
inactive: erlotinib -0.026 | [1] -0.099 | [2] -0.082 | [3] -0.025 | [4] -0.027 | [5] 0.023 | [6] -0.036 | [7] -0.008 | [8] 0.074 | IRAK-1-4 Inhibitor I -0.016

UBXN10 (UniProt Q96LJ8)
inactive: erlotinib 0.064 | [1] 0.026 | [2] 0.057 | [3] -0.089 | [4] -0.072 | [5] 0.027 | [6] 0.018 | [7] -0.012 | [8] 0.041 | IRAK-1-4 Inhibitor I 0.03

TOPBP1 (UniProt Q92547)
inactive: erlotinib 0.004 | [1] -0.056 | [2] -0.034 | [3] 0.018 | [4] 0.002 | [5] 0.003 | [6] -0.009 | [7] -0.134 | [8] 0.072 | IRAK-1-4 Inhibitor I -0.006

TTI2 (UniProt Q6NXR4)
Sequence of UniProt Q6NXR4 (Q6NXR4 whole entry, looked up): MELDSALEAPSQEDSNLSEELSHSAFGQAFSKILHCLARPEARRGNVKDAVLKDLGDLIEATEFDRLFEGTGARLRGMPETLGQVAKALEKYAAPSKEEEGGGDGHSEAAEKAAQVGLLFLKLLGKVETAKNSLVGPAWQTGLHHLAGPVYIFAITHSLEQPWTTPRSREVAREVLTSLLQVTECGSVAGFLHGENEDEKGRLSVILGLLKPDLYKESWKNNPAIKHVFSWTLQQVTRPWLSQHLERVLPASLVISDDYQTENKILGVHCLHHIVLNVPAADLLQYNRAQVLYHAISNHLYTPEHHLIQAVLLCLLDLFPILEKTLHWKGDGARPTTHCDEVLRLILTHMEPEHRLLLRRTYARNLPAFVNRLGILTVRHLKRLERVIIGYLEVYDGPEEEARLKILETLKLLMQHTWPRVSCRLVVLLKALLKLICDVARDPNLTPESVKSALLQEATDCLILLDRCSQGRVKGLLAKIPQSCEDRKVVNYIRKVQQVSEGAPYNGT
inactive: erlotinib -0.003 | [1] 0.037 | [2] 0.023 | [3] 0.047 | [4] 0.013 | [5] 0.012 | [6] -0.015 | [7] -0.028 | [8] 0.007 | IRAK-1-4 Inhibitor I 0.014

TUBA1B (UniProt P68363)
inactive: erlotinib 0.031 | [1] -0.022 | [2] 0.009 | [3] -0.018 | [4] 0.006 | [5] -0.013 | [6] -0.018 | [7] 0.009 | [8] 0.02 | IRAK-1-4 Inhibitor I 0.022

TPD52L2 isoform 7 (UniProt O43399)
inactive: erlotinib -0.044 | [1] -0.028 | [2] 0.085 | [3] 0.015 | [4] 0 | [5] 0.017 | [6] 0.036 | [7] 0.029 | [8] -0.004 | IRAK-1-4 Inhibitor I -0.031

TSFM (UniProt P43897)
Sequence of UniProt P43897 (P43897 whole entry, looked up): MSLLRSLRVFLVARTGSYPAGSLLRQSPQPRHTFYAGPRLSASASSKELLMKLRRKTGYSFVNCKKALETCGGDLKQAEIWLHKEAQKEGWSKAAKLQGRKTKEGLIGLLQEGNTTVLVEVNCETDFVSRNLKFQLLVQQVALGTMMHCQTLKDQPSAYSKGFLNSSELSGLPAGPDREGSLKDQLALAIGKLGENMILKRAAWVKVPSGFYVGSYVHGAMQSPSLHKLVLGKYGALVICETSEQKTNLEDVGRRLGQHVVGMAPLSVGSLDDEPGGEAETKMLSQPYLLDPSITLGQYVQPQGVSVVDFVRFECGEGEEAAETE
inactive: erlotinib -0.013 | [1] 0.009 | [2] -0.035 | [3] -0.003 | [4] -0.002 | [5] 0.017 | [6] -0.063 | [7] 0.024 | [8] 0.034 | IRAK-1-4 Inhibitor I -0.024

TMEM14C (UniProt Q9P0S9)
inactive: erlotinib 0.027 | [1] -0.201 | [2] 0.046 | [3] -0.011 | [4] -0.039 | [5] 0.022 | [6] 0.063 | [7] -0.177 | [8] -0.042 | IRAK-1-4 Inhibitor I 0.064

TELO2 (UniProt Q9Y4R8)
inactive: erlotinib 0.023 | [1] 0.006 | [2] -0.035 | [3] 0.025 | [4] 0.048 | [5] 0 | [6] 0.011 | [7] -0.031 | [8] 0.002 | IRAK-1-4 Inhibitor I 0.009

TGOLN2 isoform 7 (UniProt O43493)
inactive: erlotinib -0.108 | [1] 0.007 | [2] 0 | [3] 0.022 | [4] -0.036 | [5] -0.021 | [6] 0.012 | [7] -0.025 | [8] 0.011 | IRAK-1-4 Inhibitor I 0.029

UBAP2 (UniProt Q5T6F2)
inactive: erlotinib -0.02 | [1] -0.02 | [2] 0.032 | [3] 0.01 | [4] 0.022 | [5] -0.159 | [6] 0.016 | [7] -0.009 | [8] 0.001 | IRAK-1-4 Inhibitor I 0.016

TK1 (UniProt P04183)
inactive: erlotinib 0.003 | [1] -0.112 | [2] 0.036 | [3] -0.001 | [4] 0.028 | [5] -0.003 | [6] 0.021 | [7] 0.013 | [8] 0.017 | IRAK-1-4 Inhibitor I 0.008

TMEM87A (UniProt Q8NBN3)
inactive: erlotinib -0.015 | [1] -0.021 | [2] 0.01 | [3] 0.037 | [4] -0.02 | [5] -0.02 | [6] -0.027 | [7] 0.031 | [8] -0.004 | IRAK-1-4 Inhibitor I -0.028

THADA (UniProt Q6YHU6)
Sequence of UniProt Q6YHU6 (Q6YHU6 whole entry, looked up): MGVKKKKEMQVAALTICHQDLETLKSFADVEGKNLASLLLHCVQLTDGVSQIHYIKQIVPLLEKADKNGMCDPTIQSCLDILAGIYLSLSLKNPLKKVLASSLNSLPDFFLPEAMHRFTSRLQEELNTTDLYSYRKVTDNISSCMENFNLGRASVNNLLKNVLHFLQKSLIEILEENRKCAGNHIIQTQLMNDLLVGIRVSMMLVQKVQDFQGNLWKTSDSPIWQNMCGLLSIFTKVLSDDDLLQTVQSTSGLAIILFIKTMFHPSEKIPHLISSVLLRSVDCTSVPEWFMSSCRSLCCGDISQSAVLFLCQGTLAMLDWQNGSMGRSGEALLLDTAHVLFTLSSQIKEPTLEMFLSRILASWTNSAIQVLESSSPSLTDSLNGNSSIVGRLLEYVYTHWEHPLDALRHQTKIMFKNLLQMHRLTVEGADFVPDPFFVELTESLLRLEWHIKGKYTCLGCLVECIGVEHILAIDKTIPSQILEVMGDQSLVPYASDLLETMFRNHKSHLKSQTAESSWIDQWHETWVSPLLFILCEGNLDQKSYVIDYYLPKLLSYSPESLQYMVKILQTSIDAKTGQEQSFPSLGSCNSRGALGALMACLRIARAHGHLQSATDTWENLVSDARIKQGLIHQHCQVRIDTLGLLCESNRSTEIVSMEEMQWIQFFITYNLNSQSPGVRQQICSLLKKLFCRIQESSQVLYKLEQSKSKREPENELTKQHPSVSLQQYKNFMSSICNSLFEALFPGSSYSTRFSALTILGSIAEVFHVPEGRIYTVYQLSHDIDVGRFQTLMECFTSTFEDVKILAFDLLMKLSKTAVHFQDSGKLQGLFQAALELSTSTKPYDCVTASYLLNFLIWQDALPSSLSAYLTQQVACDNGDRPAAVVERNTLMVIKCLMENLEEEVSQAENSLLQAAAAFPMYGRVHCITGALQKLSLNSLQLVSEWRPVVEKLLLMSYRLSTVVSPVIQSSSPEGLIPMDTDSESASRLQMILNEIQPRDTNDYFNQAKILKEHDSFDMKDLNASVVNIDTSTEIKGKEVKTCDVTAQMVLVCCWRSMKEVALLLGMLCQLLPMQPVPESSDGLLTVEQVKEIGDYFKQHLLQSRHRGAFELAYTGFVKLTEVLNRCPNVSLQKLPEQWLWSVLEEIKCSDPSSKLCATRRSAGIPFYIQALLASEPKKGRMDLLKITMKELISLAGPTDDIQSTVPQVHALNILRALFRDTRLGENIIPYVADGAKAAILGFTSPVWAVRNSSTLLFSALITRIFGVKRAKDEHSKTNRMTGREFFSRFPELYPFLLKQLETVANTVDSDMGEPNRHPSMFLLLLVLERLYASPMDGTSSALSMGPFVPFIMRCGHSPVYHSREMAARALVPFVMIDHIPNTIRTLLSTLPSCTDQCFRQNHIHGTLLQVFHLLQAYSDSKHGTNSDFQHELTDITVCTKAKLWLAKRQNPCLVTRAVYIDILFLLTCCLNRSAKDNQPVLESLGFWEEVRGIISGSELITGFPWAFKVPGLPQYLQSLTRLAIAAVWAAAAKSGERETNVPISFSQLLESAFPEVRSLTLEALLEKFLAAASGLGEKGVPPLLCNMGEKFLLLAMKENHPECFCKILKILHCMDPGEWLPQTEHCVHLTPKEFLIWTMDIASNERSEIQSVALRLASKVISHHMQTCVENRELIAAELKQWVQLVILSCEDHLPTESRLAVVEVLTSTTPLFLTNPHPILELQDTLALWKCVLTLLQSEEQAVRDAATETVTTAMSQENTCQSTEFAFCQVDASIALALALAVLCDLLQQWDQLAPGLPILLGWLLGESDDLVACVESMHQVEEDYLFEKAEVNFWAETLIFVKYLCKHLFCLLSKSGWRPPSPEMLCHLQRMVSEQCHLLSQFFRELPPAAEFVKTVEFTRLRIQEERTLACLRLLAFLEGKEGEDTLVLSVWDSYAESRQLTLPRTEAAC
inactive: erlotinib 0.059 | [1] -0.003 | [2] 0 | [3] 0.004 | [4] -0.011 | [5] -0.004 | [6] -0.017 | [7] -0.024 | [8] 0.017 | IRAK-1-4 Inhibitor I -0.017

TEX30 (UniProt Q5JUR7)
Sequence of UniProt Q5JUR7 (Q5JUR7 whole entry, looked up): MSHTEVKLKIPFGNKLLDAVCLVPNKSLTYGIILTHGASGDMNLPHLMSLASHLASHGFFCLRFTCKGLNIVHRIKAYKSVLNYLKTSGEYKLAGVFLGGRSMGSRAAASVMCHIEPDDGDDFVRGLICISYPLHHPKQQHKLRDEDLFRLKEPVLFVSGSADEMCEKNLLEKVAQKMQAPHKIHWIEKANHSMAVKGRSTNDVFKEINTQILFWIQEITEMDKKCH
inactive: erlotinib -0.012 | [1] -0.106 | [2] -0.112 | [3] 0.03 | [4] 0.046 | [5] -0.009 | [6] -0.065 | [7] -0.034 | [8] -0.007 | IRAK-1-4 Inhibitor I -0.031

TRAPPC6A isoform 2 (UniProt O75865)
Sequence of UniProt O75865 (O75865 whole entry, looked up): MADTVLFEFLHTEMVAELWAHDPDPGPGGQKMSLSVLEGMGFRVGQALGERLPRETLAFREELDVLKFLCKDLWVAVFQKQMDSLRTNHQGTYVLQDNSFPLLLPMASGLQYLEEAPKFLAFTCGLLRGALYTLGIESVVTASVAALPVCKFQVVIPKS
inactive: erlotinib 0.018 | [1] 0.095 | [2] 0.002 | [3] 0.049 | [4] -0.055 | [5] -0.016 | [6] -0.005 | [7] 0.154 | [8] 0.095 | IRAK-1-4 Inhibitor I 0.047

TOX4 (UniProt O94842)
inactive: erlotinib -0.016 | [1] -0.025 | [2] 0.049 | [3] 0.037 | [4] -0.052 | [5] 0.04 | [6] -0.003 | [7] -0.014 | [8] 0.053 | IRAK-1-4 Inhibitor I -0.025

TRMT2A (UniProt Q8IZ69)
inactive: erlotinib -0.042 | [1] -0.015 | [2] -0.007 | [3] 0.012 | [4] -0.012 | [5] -0.012 | [6] -0.004 | [7] -0.005 | [8] 0.002 | IRAK-1-4 Inhibitor I -0.007

TXNIP (UniProt Q9H3M7)
Sequence of UniProt Q9H3M7 (Q9H3M7 whole entry, looked up): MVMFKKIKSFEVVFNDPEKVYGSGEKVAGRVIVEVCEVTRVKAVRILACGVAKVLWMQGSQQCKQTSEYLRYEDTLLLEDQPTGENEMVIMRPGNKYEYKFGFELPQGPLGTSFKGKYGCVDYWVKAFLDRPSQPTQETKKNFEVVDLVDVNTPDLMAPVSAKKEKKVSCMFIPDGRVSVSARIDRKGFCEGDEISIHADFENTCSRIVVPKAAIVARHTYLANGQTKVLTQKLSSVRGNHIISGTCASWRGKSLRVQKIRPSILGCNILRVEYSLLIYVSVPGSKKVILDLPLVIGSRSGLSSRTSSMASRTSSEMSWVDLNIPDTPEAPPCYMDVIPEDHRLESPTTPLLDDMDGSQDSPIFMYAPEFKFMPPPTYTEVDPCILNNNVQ
inactive: erlotinib 0.036 | [1] -0.165 | [2] -0.057 | [3] -0.045 | [4] -0.001 | [5] -0.003 | [6] 0.048 | [7] -0.042 | [8] 0.017 | IRAK-1-4 Inhibitor I 0.041

UBR1 (UniProt Q8IWV7)
inactive: erlotinib 0.01 | [1] 0.058 | [2] -0.055 | [3] -0.002 | [4] 0.026 | [5] 0.015 | [6] -0.016 | [7] -0.047 | [8] 0.008 | IRAK-1-4 Inhibitor I 0.002

TUBE1 (UniProt Q9UJT0)
inactive: erlotinib 0.051 | [1] -0.267 | [2] 0.095 | [3] -0.059 | [4] -0.063 | [5] -0.078 | [6] -0.033 | [7] -0.113 | [8] 0.047 | IRAK-1-4 Inhibitor I 0.023

TDRD3 isoform 3 (UniProt Q9H7E2)
inactive: erlotinib 0.051 | [1] -0.029 | [2] -0.019 | [3] 0.086 | [4] 0.005 | [5] 0.257 | [6] -0.085 | [7] -0.059 | [8] 0 | IRAK-1-4 Inhibitor I 0.051

TJP1 isoform 2 (UniProt Q07157)
inactive: erlotinib -0.002 | [1] 0 | [2] 0.037 | [3] -0.007 | [4] -0.082 | [5] -0.018 | [6] -0.041 | [7] -0.075 | [8] 0.039 | IRAK-1-4 Inhibitor I 0.015

UBE2L6 (UniProt O14933)
inactive: erlotinib 0.062 | [1] -0.03 | [2] 0.007 | [3] -0.003 | [4] -0.065 | [5] -0.001 | [6] 0.023 | [7] -0.014 | [8] 0.144 | IRAK-1-4 Inhibitor I 0.047

TUBA1C (UniProt Q9BQE3)
inactive: erlotinib 0.007 | [1] -0.028 | [2] 0.044 | [3] -0.019 | [4] -0.012 | [5] 0.031 | [6] -0.077 | [7] -0.008 | [8] 0.014 | IRAK-1-4 Inhibitor I 0.04

THEMIS2 (UniProt Q5TEJ8)
Sequence of UniProt Q5TEJ8 (Q5TEJ8 whole entry, looked up): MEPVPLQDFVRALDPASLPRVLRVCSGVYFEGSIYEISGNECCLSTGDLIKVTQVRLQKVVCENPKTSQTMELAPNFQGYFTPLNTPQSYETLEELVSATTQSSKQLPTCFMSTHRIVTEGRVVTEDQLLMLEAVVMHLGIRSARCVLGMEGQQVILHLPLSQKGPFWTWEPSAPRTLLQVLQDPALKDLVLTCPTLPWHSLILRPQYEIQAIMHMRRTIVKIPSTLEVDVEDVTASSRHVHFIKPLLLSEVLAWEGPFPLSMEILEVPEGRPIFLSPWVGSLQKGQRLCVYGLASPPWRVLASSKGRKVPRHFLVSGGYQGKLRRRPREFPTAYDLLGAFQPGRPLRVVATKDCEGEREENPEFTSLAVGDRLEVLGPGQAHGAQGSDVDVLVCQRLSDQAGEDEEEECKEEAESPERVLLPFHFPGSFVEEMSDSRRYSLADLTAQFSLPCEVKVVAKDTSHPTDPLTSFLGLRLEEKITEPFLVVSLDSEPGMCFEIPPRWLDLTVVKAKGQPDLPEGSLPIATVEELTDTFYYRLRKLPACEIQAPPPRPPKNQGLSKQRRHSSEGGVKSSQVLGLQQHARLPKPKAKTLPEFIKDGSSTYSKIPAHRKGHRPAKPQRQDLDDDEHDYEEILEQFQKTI
inactive: erlotinib -0.035 | [1] 0.006 | [2] 0.004 | [3] 0.036 | [4] 0.031 | [5] -0.041 | [6] -0.024 | [7] -0.02 | [8] 0.042 | IRAK-1-4 Inhibitor I 0.031
